High-throughput results (PubChem)
The list is not random: actives were taken first. Their share in the collection is about 4.6%.
TRHR agonist = agonists of human TRH receptor | activation, % at 2 µM | P34981 | AID 493084 | TRHR cells, calcium flux fluo-8, FDSS agonist mode | 360,000 tested, 0.18% active; also: 0% is about no effect
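Fluo-8-loaded TRHR cells; 10 s baseline, compound added, kinetic Ca2+ fluorescence read 1/s, agonist mode.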
D1 agonist = activates the human D1 dopamine receptor | P21728 | HEK293 T-REx D1 cells, calcium flux, agonist mode | activation, % at 2 µM | 360,000 tested, 1% active | AID 504660; also: 0% is about no effect
Target sequence (P21728 whole entry, looked up): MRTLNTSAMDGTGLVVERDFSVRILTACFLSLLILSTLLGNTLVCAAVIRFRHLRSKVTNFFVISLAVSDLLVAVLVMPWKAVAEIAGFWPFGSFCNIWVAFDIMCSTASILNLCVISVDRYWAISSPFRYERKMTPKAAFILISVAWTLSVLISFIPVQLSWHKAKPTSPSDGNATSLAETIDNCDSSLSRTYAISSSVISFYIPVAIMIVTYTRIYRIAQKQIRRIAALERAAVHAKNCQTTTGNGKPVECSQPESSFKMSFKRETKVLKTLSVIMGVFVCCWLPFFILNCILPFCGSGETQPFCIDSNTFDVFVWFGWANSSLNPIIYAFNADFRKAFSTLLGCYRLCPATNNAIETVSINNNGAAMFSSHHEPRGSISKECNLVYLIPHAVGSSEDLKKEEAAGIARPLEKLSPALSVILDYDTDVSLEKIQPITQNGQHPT
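Tetracycline-induced HEK293 TREx D1 cells, force-coupled to calcium signalling, were dye-loaded with a no-wash calcium kit. Compound was pin-added after a 10 s baseline. Fluorescence was read kinetically at 1 cycle/s for 180 s, with calcium rises flagged as agonism.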
D1 antagonist = human D1 dopamine receptor antagonism | P21728 | HEK293 TREx D1 cells, calcium flux, dopamine EC80; active compounds read low | activity change, negative = inhibition, % at 10 µM | 360,000 tested, 3.2% active; in the data active = activity change below about -30%; also: % is scaled to controls: 0 for no effect and ±100 for the full control effect
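Tetracycline-induced HEK293 Trex D1 cells, force-coupled to calcium, dye-loaded; compounds added and read 180 s, then EC80 dopamine added and calcium flux tracked kinetically another 180 s.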
Epigenetic derep = regulators of epigenetic silencing causing reporter derepression in mouse cells; murine LDR cells, GFP reporter derepression, 30 h; Potency, µM (highest dose often 53.9 µM), without a hit: at the top dose GFP activation, most hits filed as activators; 280,000 tested, 0.2% active; active = well fitted activation curve with a large enough effect; inconclusive = small, poorly fitted or top-dose-only effect; also: potency is read from the fitted curve at half-maximal effect; % of control where 0% means no effect; nearly all actives have a fitted effect of over 60% in size
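GFP-positive cell count by laser-scanning cytometry (objects 20–120 um) after 30 h, 37 C compound exposure of murine LDR cells; reporter is CMV-GFP integrated at a silenced locus, inducible by HDAC or DNMT inhibitors.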
TRHR enhancer = allosterically enhances the human TRH receptor. P34981. TRHR cells, fluo-8 calcium fluorescence, EC20 TRH enhancement. enhancement, % at 2 µM. 360,000 tested, 0.66% active. AID 493056; in the data active = enhancement above about 30%; also: 0% is about no effect
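TRHR-expressing cells loaded with fluo-8 calcium dye were read kinetically (ex 480/em 530) during compound addition, then stimulated with an EC20 of TRH (10 nM final). Enhancement of the Gq-mediated intracellular calcium response was scored.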
D1 PAM = human D1 dopamine receptor positive modulation; P21728; HEK293 TREx D1 cells, calcium flux, dopamine EC20 potentiation; potentiation, % at 10 µM; 360,000 tested, 0.036% active; AID 504651; in the data active = potentiation above about 30%; also: 0% is about no effect
* marks the source's active call; other numbers are inactive results; ? = inconclusive; . = no result given; ! = not confirmed by another sample. Rule as the data show it, unless noted: active = activation above about 30%; inactive = the rest.

SMILES	TRHR agonist	D1 agonist	D1 antagonist	Epigenetic derep	TRHR enhancer	D1 PAM
COc1cc(C(=O)Nc2ccc3oc(-c4ccccc4)nc3c2)cc(OC)c1OC	1	-1	3	-2%	-2	1
CCn1cc(C(=O)NC(C)C2CC3CCC2C3)cn1 (centres undefined)	1	3	-12	-2%	31*	1
Cc1ccc(Cl)cc1N1CCN(c2nc3ccccc3c3nc(-c4cccnc4)nn23)CC1	0	4	16	0%	-1	-2
Cc1cccc(NC(=O)CSc2nc3c([nH]c4ccccc43)c(=O)n2-c2ccc(F)cc2)c1C	-1	2	-33*	4%	3	1
Cc1nc2ccccc2n1CCCOc1ccccc1	0	8	-16	0%	-5	-16
O=C(CCN1CCCCC1)NNC(=S)NC(=O)c1ccc(Br)cc1	-1	3	-36*	?	-1	-1
Nc1nc2ccccc2n1CCOc1ccccc1Cl	1	20	-36*	-1%	1	-6
Cc1cccc(NC(=O)c2ccc(Cn3nc(N4CCN(c5ccccc5)CC4)ccc3=O)o2)c1C	-1	1	-18	-2%	-2	-1
Cc1ccc(C(=O)NCCC(=O)N2CCOCC2)cc1	1	1	-37*	.	1	-5
Cc1ccc(C(=O)NCCc2nnc3c(C(F)(F)F)cc(Cl)cn23)o1	0	0	-33*	.	-22	-9
COc1ccc(Cl)cc1NC(=S)N1CCN(c2ncccn2)CC1	-2	3	2	-1%	1	3
CCN(Cc1nc(-c2ccc(OC)c(OC)c2)no1)S(=O)(=O)c1ccc(OC)cc1	0	1	-34*	-1%	-4	2
CC(=O)c1ccc(NC(=O)Nc2ccc3snnc3c2)cc1	3	46*	-74*	-4%	5	-4
CC1=CC(C)(C)N(C(=O)c2ccccc2)c2ccccc21	-1	10	2	-1%	-6	-5
COCC(=O)NC1CCN(CC(=O)Nc2ccc(OC)cc2[N+](=O)[O-])CC1	-1	0	-38*	0%	6	-2
COc1ccc(NC(=O)Nc2ccc(C(C)C)cc2)cc1	0	0	-37*	5%	-15	-9
COc1cc(CNCCc2ccc(F)cc2)ccc1OCc1ccc(Cl)nc1	6	92*	-40*	?	6	-21
Cc1ccc(SCC(=O)OCC(=O)NCc2cccs2)cc1	0	0	-2	.	-1	-2
NS(=O)(=O)c1ccc(CCNCc2cc(Br)ccc2OCc2ccccc2F)cc1	0	25	-31*	-1%	9	-3
Cc1csc(SCCn2c(N3CCN(c4ccccc4)CC3)nc3c2c(=O)[nH]c(=O)n3C)n1	-1	-1	-64*	-1%	5	0
O=C1C(C=NCCCN2CCOCC2)=C(O)c2ccccc21	0	2	-37*	-2%	1	-8
COc1ccc(C2CC(=O)N(Cc3ccccc3)c3c2c(C)nn3-c2nc(C)cc(C)n2)c(OC)c1 (centres undefined)	0	-2	-2	-2%	-1	1
Cc1ccc2c(c1)nnn2C1CCN(CC(=O)Nc2ccccc2N2CCOCC2)CC1	-1	3	-30*	-1%	1	-13
COc1ccc(OC)c(NC(=O)c2nnn(Cc3ccc(Br)cc3F)c2N)c1	7	5	39	-1%	17	0
N#Cc1c2ccc(OCC(=O)NCc3ccco3)cc2n2ccccc12	13	8	-8	.	-5	-1
CC(C)(C)c1ccc(OCCC(=O)OCC(=O)NC(=O)NC2CCCC2)cc1	1	4	9	.	3	1
COc1ccc(Br)cc1C1NC(c2ccc3c(c2)OCO3)=CC(c2cc(Cl)ccc2O)N1 (centres undefined)	4	25	-15	.	-5	4
Cc1ccc(SCc2c(C(=O)N/N=C/c3ccncc3)nnn2-c2nonc2N)cc1	-1	6	-42*	.	-1	-10
Cc1cc(OCCOCCNC(C)C)cc(C)c1Cl	3	20	-7	5%	5	-6
